Experimental findings from PubChem BioAssay (EPA / NIEHS) are described below.

Results filed as inconclusive are left out. Activity calls are given as the source filed them. The calls were made as follows, unless noted: active = hit-call score of the fitted dose curve at least 0.9, where 1 is the maximum; inconclusive = response in the unintended direction; inactive = score below 0.9.

A short description of test [1]: ATG_VDRE_CIS: Attagene CIS-FACTORIAL HepG2 Assay for human Vitamin D Receptor Element (VDRE) (AID 2282968; active = hit-call score of the fitted dose curve at least 0.9, where 1 is the maximum; inactive = score below 0.9). The following applies: HepG2 VDRE cis-reporter transcription, actives raise or lower the signal. Summed up:
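Measures endogenous factor activity through cis-element-driven reporter transcripts in transiently transfected HepG2. Cells are treated 24 h; reporter mRNA is quantified by RT-PCR and capillary electrophoresis; fitting is bidirectional.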

Test [2] addresses Steroid hormone receptor ERR1 (Homo sapiens) (UniProt P11474). Put plainly: ATG_ERRa_TRANS: Attagene TRANS-FACTORIAL HepG2 Assay for human Estrogen-Related Receptor alpha (ERRa) (AID 2282971). The following applies: HepG2 Attagene TRANS reporter, ERRa transactivation. An outline of the steps: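 Signal gain relative to DMSO for an ERRa-Gal4 chimeric receptor, read as reporter mRNA by RT-PCR/capillary electrophoresis. Human HepG2 liver cells, transient multiplex reporter transfection, 24 h chemical exposure.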

Test [3] addresses X-box-binding protein 1 (Homo sapiens) (UniProt P17861). As to the kind of experiment: ATG_Xbp1_CIS: Attagene CIS-FACTORIAL HepG2 Assay for human X-box Binding Protein 1 (XBP1) (AID 2282972; active = hit-call score of the fitted dose curve at least 0.9, where 1 is the maximum; inactive = score below 0.9). The following applies: HepG2 XBP1 cis-element reporter, Attagene multiplex; actives raise or lower the signal. Summed up: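 Changes in reporter transcript abundance, read by RT-PCR and capillary electrophoresis, reflect endogenous transcription factor activity. Transfected HepG2 cells received compound for 24 hours; DMSO defined baseline for bidirectional analysis.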

For test [4], the target named is Estrogen receptor (Homo sapiens) (UniProt P03372). Put plainly: ATG_ERa_TRANS: Attagene TRANS-FACTORIAL HepG2 Assay for human Estrogen Receptor alpha (ERa) (AID 2282970). The following applies: HepG2 Attagene TRANS ERa GAL4 reporter, mRNA. An outline of the steps:
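Signal derives from fluorescence of labelled reporter PCR fragments separated by capillary electrophoresis. HepG2 cells transiently carrying multiple GAL4-UAS reporter units were treated 24 hours, and induction above DMSO baseline was fitted as activity.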

The nature of test [5]: ATG_M_19_TRANS: Attagene TRANS-FACTORIAL HepG2 Assay for M19 Transcription Factor (Internal Marker) (AID 2282974). The following applies: HepG2 Attagene TRANS-FACTORIAL M19 internal marker reporter. An outline of the steps: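 Using RT-PCR and capillary electrophoresis, reporter mRNA from transiently transfected human HepG2 cells was quantified following 24 h exposure; activity was fitted in the positive direction against DMSO.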

For test [6], the target named is Glucocorticoid receptor (Homo sapiens) (UniProt P04150). As to the kind of experiment: ATG_GR_TRANS: Attagene TRANS-FACTORIAL HepG2 Assay for human Glucocorticoid Receptor (GR) (AID 2282978).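 Also: activators score as hits since higher reporter transcript over DMSO is fitted.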 The following applies: HepG2 Attagene TRANS GR reporter, mRNA transcription. An outline of the steps:
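Exogenous NR-GAL4 fusion activity was assessed through induced GAL4-UAS reporter transcripts in transfected human HepG2 cells, quantified after 24 h by RT-PCR and fluorescent capillary electrophoresis with DMSO as baseline.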

A short description of test [7]: ATG_GAL4_TRANS: Attagene TRANS-FACTORIAL HepG2 Assay for GAL4 (Internal Marker) (AID 2282976). The following applies: HepG2 Attagene TRANS GAL4 internal marker reporter. Summed up:
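Liver HepG2 line bearing multiplexed GAL4-UAS reporter constructs; 24 h chemical treatment. Transcripts were quantified as fluorescent fragments on capillary electrophoresis after RT-PCR and HpaI cut, with activity fitted upward from DMSO.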

The target in test [8] is Estrogen-related receptor gamma (Homo sapiens) (UniProt P62508). Put plainly: ATG_ERRg_TRANS: Attagene TRANS-FACTORIAL HepG2 Assay for human Estrogen-Related Receptor gamma (ERRg) (AID 2282977).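 Also: hits increase reporter signal over DMSO so potencies reflect activators.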 The following applies: HepG2 Attagene TRANS reporter, ERRg transactivation. An outline of the steps:
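Exogenous NR-Gal4 chimera activity was assessed in HepG2 cells bearing transfected GAL4-UAS reporters. After 24 h dosing, total RNA underwent RT-PCR, fluorescent primer extension and HpaI digestion before capillary electrophoresis, with gain of signal scored against DMSO.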

Test [9] concerns the target Bile acid receptor (Homo sapiens) (UniProt Q96RI1). Put plainly: ATG_FXR_TRANS: Attagene TRANS-FACTORIAL HepG2 Assay for Farnesoid X Receptor (FXR) (AID 2282979).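 Also: hits raise reporter mRNA above DMSO so AC50 marks FXR activation.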 The following applies: HepG2 Attagene TRANS FXR-GAL4 reporter transcription. An outline of the steps: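 After 24 h chemical treatment of transfected HepG2 cells, GAL4-UAS reporter transcripts driven by an exogenous FXR-GAL4 fusion were measured by RT-PCR and capillary electrophoresis. Increases over DMSO were fitted.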

Chain of X-box-binding protein 1 (Homo sapiens) (P17861 whole entry, looked up): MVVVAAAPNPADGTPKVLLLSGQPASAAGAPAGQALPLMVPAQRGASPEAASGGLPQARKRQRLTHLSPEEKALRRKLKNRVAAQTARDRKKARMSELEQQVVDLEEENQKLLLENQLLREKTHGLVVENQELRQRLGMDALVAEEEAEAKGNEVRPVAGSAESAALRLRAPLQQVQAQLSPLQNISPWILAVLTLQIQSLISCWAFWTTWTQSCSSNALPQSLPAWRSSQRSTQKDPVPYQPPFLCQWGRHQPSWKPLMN
Chain of Glucocorticoid receptor (Homo sapiens) (P04150 whole entry, looked up, the tested form may be a part): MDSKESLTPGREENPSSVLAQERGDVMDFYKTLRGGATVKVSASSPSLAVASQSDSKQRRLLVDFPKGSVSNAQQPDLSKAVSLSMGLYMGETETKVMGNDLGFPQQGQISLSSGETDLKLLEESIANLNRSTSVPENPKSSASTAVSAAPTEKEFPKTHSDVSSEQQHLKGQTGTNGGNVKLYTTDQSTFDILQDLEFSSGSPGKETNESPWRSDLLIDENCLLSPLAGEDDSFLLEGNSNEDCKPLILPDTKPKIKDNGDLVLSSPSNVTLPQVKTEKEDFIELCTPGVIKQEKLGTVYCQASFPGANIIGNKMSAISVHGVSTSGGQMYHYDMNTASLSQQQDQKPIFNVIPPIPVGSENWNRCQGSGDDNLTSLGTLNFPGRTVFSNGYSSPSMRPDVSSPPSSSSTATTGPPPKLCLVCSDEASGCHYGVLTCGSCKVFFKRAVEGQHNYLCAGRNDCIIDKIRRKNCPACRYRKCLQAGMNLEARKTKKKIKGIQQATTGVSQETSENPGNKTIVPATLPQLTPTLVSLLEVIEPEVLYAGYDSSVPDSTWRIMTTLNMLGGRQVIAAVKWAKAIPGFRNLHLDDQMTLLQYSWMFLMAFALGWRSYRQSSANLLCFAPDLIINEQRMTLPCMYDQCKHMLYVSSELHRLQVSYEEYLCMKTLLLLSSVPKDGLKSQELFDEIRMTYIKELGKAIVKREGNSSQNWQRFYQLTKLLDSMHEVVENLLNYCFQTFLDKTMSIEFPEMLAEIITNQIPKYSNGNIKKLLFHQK
Chain of Estrogen receptor (Homo sapiens) (P03372 whole entry, looked up, the tested form may be a part): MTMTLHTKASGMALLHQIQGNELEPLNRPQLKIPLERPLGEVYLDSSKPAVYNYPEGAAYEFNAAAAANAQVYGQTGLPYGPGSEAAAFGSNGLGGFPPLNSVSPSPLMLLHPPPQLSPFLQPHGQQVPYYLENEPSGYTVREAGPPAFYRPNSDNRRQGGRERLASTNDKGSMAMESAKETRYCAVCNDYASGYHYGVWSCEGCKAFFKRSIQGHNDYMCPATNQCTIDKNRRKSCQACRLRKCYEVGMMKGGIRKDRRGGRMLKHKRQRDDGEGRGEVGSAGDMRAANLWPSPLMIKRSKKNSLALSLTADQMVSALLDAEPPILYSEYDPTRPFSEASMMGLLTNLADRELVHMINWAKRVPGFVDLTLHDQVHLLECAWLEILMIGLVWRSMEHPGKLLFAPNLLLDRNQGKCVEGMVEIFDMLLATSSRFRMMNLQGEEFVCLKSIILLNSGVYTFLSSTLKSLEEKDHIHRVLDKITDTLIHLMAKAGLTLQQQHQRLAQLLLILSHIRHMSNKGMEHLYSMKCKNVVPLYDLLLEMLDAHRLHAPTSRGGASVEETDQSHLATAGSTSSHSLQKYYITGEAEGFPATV
Chain of Steroid hormone receptor ERR1 (Homo sapiens) (P11474 whole entry, looked up, the tested form may be a part): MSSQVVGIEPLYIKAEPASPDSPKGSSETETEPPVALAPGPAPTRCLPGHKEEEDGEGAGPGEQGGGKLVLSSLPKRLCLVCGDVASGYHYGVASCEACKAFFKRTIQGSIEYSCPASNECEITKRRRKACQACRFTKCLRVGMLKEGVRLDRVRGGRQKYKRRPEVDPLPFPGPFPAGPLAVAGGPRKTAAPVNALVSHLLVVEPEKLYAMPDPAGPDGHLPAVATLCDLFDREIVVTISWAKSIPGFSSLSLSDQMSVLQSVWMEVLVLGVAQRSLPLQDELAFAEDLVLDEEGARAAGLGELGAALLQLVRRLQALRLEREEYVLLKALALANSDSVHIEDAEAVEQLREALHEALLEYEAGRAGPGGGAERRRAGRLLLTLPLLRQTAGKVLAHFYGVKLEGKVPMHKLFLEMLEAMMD
Chain of Estrogen-related receptor gamma (Homo sapiens) (P62508 whole entry, looked up, the tested form may be a part): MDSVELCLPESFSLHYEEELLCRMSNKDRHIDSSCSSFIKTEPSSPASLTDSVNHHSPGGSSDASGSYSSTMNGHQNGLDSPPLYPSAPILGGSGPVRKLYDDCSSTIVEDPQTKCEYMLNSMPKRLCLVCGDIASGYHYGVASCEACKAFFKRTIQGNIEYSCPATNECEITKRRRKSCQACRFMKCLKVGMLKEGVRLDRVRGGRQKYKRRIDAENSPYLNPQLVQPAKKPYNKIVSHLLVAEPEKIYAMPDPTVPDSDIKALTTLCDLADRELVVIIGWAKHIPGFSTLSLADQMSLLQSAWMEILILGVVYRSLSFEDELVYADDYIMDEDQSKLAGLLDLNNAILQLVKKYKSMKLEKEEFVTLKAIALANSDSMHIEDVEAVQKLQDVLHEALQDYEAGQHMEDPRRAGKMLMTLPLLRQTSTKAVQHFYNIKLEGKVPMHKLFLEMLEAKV
Chain of Bile acid receptor (Homo sapiens) (Q96RI1 whole entry, looked up, the tested form may be a part): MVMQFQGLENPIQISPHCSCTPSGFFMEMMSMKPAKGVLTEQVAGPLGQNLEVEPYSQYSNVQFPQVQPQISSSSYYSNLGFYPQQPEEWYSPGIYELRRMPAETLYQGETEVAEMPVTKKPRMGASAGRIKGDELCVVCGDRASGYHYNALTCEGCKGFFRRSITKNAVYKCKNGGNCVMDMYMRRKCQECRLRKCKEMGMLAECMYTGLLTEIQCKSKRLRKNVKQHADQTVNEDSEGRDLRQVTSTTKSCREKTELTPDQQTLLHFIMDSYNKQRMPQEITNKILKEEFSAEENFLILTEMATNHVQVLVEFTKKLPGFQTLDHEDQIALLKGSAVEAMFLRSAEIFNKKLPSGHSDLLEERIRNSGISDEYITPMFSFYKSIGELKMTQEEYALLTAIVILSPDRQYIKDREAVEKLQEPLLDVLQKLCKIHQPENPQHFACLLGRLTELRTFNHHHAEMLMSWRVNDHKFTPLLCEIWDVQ

Take `CCNc1nc(N)nc(Cl)n1`: the call in test [1], in test [2] and in test [3] was inactive.
Turning to `CCCCCOC(=O)COc1cc(N2C(=O)C3=C(CCCC3)C2=O)c(F)cc1Cl`, the call in test [1], in [4], in test [3], in [5] and in test [6] was inactive.
What is called AC50 is the concentration at which the activity in the assay is half-maximal. For `CC1(C)C(C=C(Cl)Cl)C1C(=O)OCc1cccc(Oc2ccccc2)c1` (centres undefined), the figures for the AC50 in [1] and in test [4] were 10 µM (active) and 25.9 µM (active), respectively. For the same molecule, the molecule was called inactive in test [3], in test [5], in [7] and in test [6].
On to `CCCN(CCC)C(=O)SCC`, for which the call in test [1], in [4], in test [3], in test [5] and in [6] was inactive.
For the molecule `OB(O)O`, the molecule was called inactive in test [1], in test [4], in [2], in test [3], in test [5] and in test [8]. The molecule was classed as inactive in test [6] and in test [9].
In the case of `CCCN(CCC)c1c([N+](=O)[O-])cc(C(F)(F)F)c(N)c1[N+](=O)[O-]`, the AC50 in [1] is 3.57 µM (active); in [4] it was 5.67 µM (active). Moreover, the outcome in test [2], in test [3] and in test [8] was inactive.
For the molecule `COC(=O)c1ccc(I)cc1S(=O)(=O)NC(=O)Nc1nc(C)nc(OC)n1`, the molecule was called inactive in [1] and in test [3].
